# PubChem BioAssay (NCI)
# Where “and” joins values, the source holds several entries; their conditions need not be identical. Equal entries are not always repeated. Compounds without any hit were thinned out: in the full panel of roughly 79,000, 15% have a hit. Calls of active or inactive are those of the source. No stated cut-off is given here; in the data, active means growth inhibition above about 70%; inactive means the rest.
# Assay: NCI Yeast Anticancer Drug Screen. Data for the rad50 strain (AID 155);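 further: 0% = growth of vehicle-only cultures of the same strain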
# Conditions: S. cerevisiae rad50 strain growth inhibition, hits give high values; at 50.0 µM unless noted
# Procedure, shortened: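 Cells are treated with compound, grown, and their growth is then scored against vehicle-only cultures of the same repair-deficient yeast strain.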
row,SMILES,growth inhibition
1,O=c1[nH]c(=O)n(C2CC(O)C(CO)O2)cc1OCCCc1ccccc1 (stereo not given),-27.8% (inactive)
2,CC(=O)Nc1ccc(NC(=O)NCCCCCCNC(=O)Nc2ccc(NC(C)=O)cc2)cc1,-1.5% (inactive)
3,Nc1nc2cc(F)ccc2o1,1.05% (inactive)
4,CCc1cccc(CC)c1NC(=O)OCCN(CC)CC,-3.8% (inactive)
5,O=c1oc2ccccc2cc1O,-12.2% (inactive)
6,Fc1ccc2c(c1)SC1Oc3ccccc3-c3c1c-2nn3-c1ccccc1 (stereo not given),-5.45% (inactive)
7,CCN(CC)c1c(C)c(-c2ccccc2)n[n+]([O-])c1-c1ccccc1,35.9% (inactive)
8,Cc1ccc(N2CCC(O)C2)cc1 (stereo not given),-19.4% (inactive)
9,CC1COC(C)(C)P(=O)(c2ccccc2)C1 (stereo not given),-6.9% (inactive)
10,CCC(C(N)=O)c1ccccc1 (stereo not given),-16.3% (inactive)
11,N#Cc1c(C(F)(F)F)cc(-c2cccs2)nc1SC(C(=O)Nc1cc(C(F)(F)F)cc(C(F)(F)F)c1)c1ccccc1 (stereo not given),13.6% (inactive)
12,CCCCCCC(=O)C/C(=N/NC(N)=S)C(=O)NC1C2CC3CC(C2)CC1C3 (stereo not given),-14.8% (inactive)
13,Cc1ccc(S(=O)(=O)C2CC(=O)N(c3ccc(F)c(Cl)c3)C2=O)cc1 (stereo not given),-26.6% (inactive)
14,N#CCCCCCOCCOCCOCCOCCOCCCCCC#N,12.8% (inactive)
15,CC12C(=C(C#N)C(=N)N1c1ccc(Cl)c(Cl)c1)C=C(O)CC2SCCS(=O)(=O)O (stereo not given),13.2% (inactive)
16,FC(F)(F)c1cc(NC(=S)SCc2ccc3c(c2)OCO3)ccc1Cl,73.5% (active)
17,O=c1nc2c(c(-c3ccc(F)cc3)[nH]1)COC/C2=C\c1ccc(F)cc1,18.2% (inactive)
18,Cc1ccccc1NC(=O)C(=O)CC(=O)c1sc(-n2nc(-c3ccccc3)cc2-c2ccccc2)nc1C,12.3% (inactive)
19,CC(C)N(Cc1ccccc1)S(=O)(=O)c1n[nH]c(C(C)(C)C)n1,3.2% (inactive)
20,S=C(S)Nc1cccc2ccccc12,-14.4% (inactive) and 11.2% (inactive)

row,SMILES,growth inhibition
1,O=C(O)[C@H](Cc1ccccc1)N1C(=O)N[C@@H](Cc2ccccc2)C1=O,-21.6% (inactive)
2,N#Cc1c(-c2ccc(Cl)cc2)c(-c2ccc(Cl)cc2)nn(CCOC(=O)CCC(=O)OCCn2nc(-c3ccc(Cl)cc3)c(-c3ccc(Cl)cc3)c(C#N)c2=O)c1=O,-11.7% (inactive)
3,O=c1c2c3c(sc2nc2n1N=C(c1ccc(Cl)cc1)CS2)CCCC3,-23.6% (inactive)
4,COc1nc(NC2OC(CO)C(O)C(O)C2O)c(I)c(=O)[nH]1 (stereo not given),5.3% (inactive)
5,N#C/C(=C1/c2cc([N+](=O)[O-])ccc2-c2c1cc([N+](=O)[O-])cc2[N+](=O)[O-])N1CCCCC1,-25.4% (inactive)
6,CCOC(=O)C(=O)Nc1c(C)cccc1C(C)(C)C,-22.1% (inactive)
7,Cc1ccc(-c2nc3ccc(Cl)cc3[nH]2)cc1,-10.7% (inactive)
8,COc1ccc(C(OC(=O)Oc2ccccc2)c2ccccc2)cc1 (stereo not given),-9.1% (inactive)
9,OCC[P+](c1ccccc1)(c1ccccc1)c1ccccc1,17.6% (inactive)
10,CCCCCCCCCCCCCCCC[N+](C)(C)CC#N,99.4% (active)
11,O=C(CSS(=O)(=O)O)Nc1ccccc1,17.6% (inactive)
12,COc1ccccc1CN1CCCN(Cc2ccccc2OC)C1c1ccc(N(C)C)cc1,59.6% (inactive)
13,O=c1oc(-c2ccc([N+](=O)[O-])cc2Cl)nc2ccccc12,13.2% (inactive)
14,COc1ccc(C(=[N+]=[N-])c2ccc(OC)cc2)cc1,-4.65% (inactive)
15,O=C(CCl)Oc1ccc(C(=O)O)cc1,-1.1% (inactive)
16,N/N=C1/CCN2CCCc3cccc1c32,11.2% (inactive)
17,Cc1cc(Cl)ccc1OCC(=O)NCCO,33.4% (inactive)
18,CN(C)c1ccc(/C=C2\C(=O)/C(=C\c3ccc(N(C)C)cc3)c3ccccc32)cc1,2.95% (inactive)
19,COc1cccc(C(c2ccccc2)C(CC(=O)O)CC(=O)O)c1 (stereo not given),8.8% (inactive)
20,C=C(C)C(C(=O)OCC)C(=O)OCC,3.4% (inactive)
